# According to the supplement of paper PMC6555819:
# What was measured:
# Experiment in all cases: PBM binding z-score (relative to random genomic background probes); higher = stronger binding; sequences stand for … in GC…GCGATTGACAGCGTAGAATGAAGG
# [1] = tested on: FXR:RXRa (NR concentration 270 nM, RXRa partner concentration 90 nM)
# Outline: (§1)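 Random background probes are the reference for binding z-scores. These scores derive from regression-normalized fluorescence on custom Agilent 4×180K protein-binding microarrays incubated 1 h with ligand-free nuclear receptor dimers. Binding was detected with antibodies against each partner (one per run).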
# [2] = tested on: LXRa:RXRa (NR concentration 270 nM, RXRa partner concentration 90 nM)
# Outline: as §1
# [3] = tested on: LXRa homodimer (NR concentration 270 nM)
# Outline: as §1
# [4] = tested on: LXRb:RXRa (NR concentration 270 nM, RXRa partner concentration 90 nM)
# Outline: as §1
# [5] = tested on: LXRb homodimer (NR concentration 270 nM)
# Outline: as §1
# [6] = tested on: PPARa:RXRa (NR concentration 270 nM, RXRa partner concentration 90 nM)
# Outline: as §1
# [7] = tested on: PPARg:RXRa (NR concentration 180 nM, RXRa partner concentration 90 nM)
# Outline: as §1
# [8] = tested on: PPARg:RXRa 270nM:90nM, anti-RXR (NR concentration 270 nM, RXRa partner concentration 90 nM)
# Outline: as §1
# [9] = tested on: PPARg:RXRa 30nM:10nM, anti-RXR (NR concentration 30 nM, RXRa partner concentration 10 nM)
# Outline: as §1
# [10] = tested on: PPARg:RXRa 90nM:30nM, anti-RXR (NR concentration 90 nM, RXRa partner concentration 30 nM)
# Outline: as §1
# [11] = tested on: PPARg:RXRa DBDmut IVT, anti-RXR (DBD mutation: RXRa K156A/R161A, NR concentration 270 nM, RXRa partner concentration 90 nM)
# Outline: as §1
# [12] = tested on: PPARg:RXRa IVT, anti-PPARg (NR concentration 270 nM, RXRa partner concentration 90 nM)
# Outline: as §1
# [13] = tested on: PPARg DBDmut:RXRa IVT, anti-PPARg (DBD mutation: PPARg1 K132A/R137A, NR concentration 270 nM, RXRa partner concentration 90 nM)
# Outline: as §1
# [14] = tested on: PPARg DBDmut IVT, anti-PPARg (DBD mutation: PPARg1 K132A/R137A, NR concentration 270 nM)
# Outline: as §1
# [15] = tested on: PPARg homodimer (NR concentration 180 nM)
# Outline: as §1
# [16] = tested on: PXR:RXRa (NR concentration 270 nM, RXRa partner concentration 90 nM)
# Outline: as §1
# [17] = tested on: PXR homodimer (NR concentration 270 nM)
# Outline: as §1
# [18] = tested on: RARa:RXR (NR concentration 270 nM, RXRa partner concentration 90 nM)
# Outline: as §1
# [19] = tested on: RARa homodimer (NR concentration 270 nM)
# Outline: as §1
# [20] = tested on: RARb:RXRa (NR concentration 270 nM, RXRa partner concentration 90 nM)
# Outline: as §1
Sequence,PBM binding z-score [1],PBM binding z-score [2],PBM binding z-score [3],PBM binding z-score [4],PBM binding z-score [5],PBM binding z-score [6],PBM binding z-score [7],PBM binding z-score [8],PBM binding z-score [9],PBM binding z-score [10],PBM binding z-score [11],PBM binding z-score [12],PBM binding z-score [13],PBM binding z-score [14],PBM binding z-score [15],PBM binding z-score [16],PBM binding z-score [17],PBM binding z-score [18],PBM binding z-score [19],PBM binding z-score [20]
TCGAGTAGGTTAGTCGGGGCATTCGGCCAACATA,-0.18,-0.185,-0.523,0.162,-0.854,0.505,-0.197,0.72,0.731,0.597,1.74,2.04,-1.62,-1.17,0.0341,0.113,0.177,0.065,-0.901,0.58
GCTAGTTGGTCAATAAAAGGTCACACACCGGTCG,3.63,5.13,6.33,4.53,0.973,4.39,2.18,3.93,1.16,2.9,1.64,3.07,0.532,0.266,4.72,5.3,1.4,5.89,3.47,4.33
ACTAGCAGGCCAAGTTTGGGTCACTCGAACAAAG,0.398,0.0952,-0.533,0.67,-0.727,1.33,0.0973,0.504,-0.62,0.14,1.03,1.36,-0.745,-0.0393,0.399,0.625,-0.591,1.12,-0.754,1.68
CCTACTGGGCCATTCAGAGGTCAGTGATCATATG,0.991,1.94,2.35,1.78,-0.442,2.54,1.47,1.99,0.391,1.29,4.58,3.89,-0.582,-0.353,2.08,2.28,0.543,2.64,0.443,2.77
CTCGAAAGGTCGTGTTCAGGTGAGTATACCAAAC,4.67,3.64,0.232,3.31,0.113,4.76,2.42,3.38,0.878,2.07,0.51,1.95,0.275,1.56,1.51,3.14,0.411,3.85,0.304,3.78
ATCGAAAGGTCGAGGTGAGAATAGAGAAAGGGAA,4.1,3.48,0.181,2.84,0.399,4.79,3.58,3.93,1.56,2.64,0.541,2.39,1.22,0.93,0.599,2.36,0.337,3.52,0.51,4.16
GTACCAAGGTGAATAGGTCATTGATGAGTAGGCG,2.6,2.66,1.28,2.14,-0.295,3.87,3.39,3.52,1.55,2.85,3.17,4.04,0.503,0.284,4.15,2.62,0.883,4.41,1.5,3.56
CGTACTGGGCCACGAAAGGTCATTGATTCAGTGA,4.13,4.99,5.16,4.46,0.336,4.75,4.87,4.93,2.22,4.16,5.64,5.82,1.54,0.503,4.05,5.71,2.11,5.78,1.22,4.17
CCTCCAAGGTCAAAGGTCAGTGAAGAGATGACGG,8.2,6.83,3.53,6.63,1.95,7.19,10.5,8.79,8.47,9.3,3.51,5.62,0.87,-0.101,3.71,6.78,2.06,8.62,3.07,6.03
CCTCGGAAGACAGAAGGTCAGAGCTGTCCGCTTT,0.995,1.6,0.422,1.25,-0.462,1.69,-0.302,0.238,-0.803,-0.38,-0.276,-0.376,-1.12,-1.96,1.82,1.38,-0.0252,1.89,0.512,2.33
ATACCAAGGTGATCGTGAGGTCTTTGATACTAAC,0.467,0.136,0.00658,0.0706,-0.603,0.646,0.322,0.105,-0.238,-0.296,0.237,1.08,0.449,0.702,0.551,0.655,-0.114,0.833,0.255,0.705
CGTCAAAGTTCAAGGTAACATAACAGAAAGCAGC,6.08,5.39,2.7,3.37,1.22,4.67,4.56,5.16,2.16,3.9,0.0346,2.06,0.987,0.494,2.78,4.26,2.87,3.65,1.23,5.13
CTCGAAAGGTCGGTTGAGGTGAGTATACGGATAA,2.05,1.7,-0.0944,1.35,-0.0787,2.63,0.61,1.18,-0.156,0.663,-0.0424,0.699,0.597,-0.651,0.927,3.19,-0.354,3.13,0.103,2.98
TCTAGTTGGTCACGGAGGTCACTCACGACGGGTA,2.52,2.98,1.91,2.84,0.542,3.15,2.52,3.55,3.29,3.24,2.58,3.97,0.646,0.986,2.5,3.9,1.36,3.6,1.05,3.47
CGAACGAGGGTATGAGTTGATAGCAAATGCCGAT,-0.386,-0.2,-0.268,-0.396,-0.567,-0.124,0.652,0.353,-0.0706,0.292,0.876,0.397,0.137,0.369,-0.383,-0.238,0.0824,-0.307,0.157,0.117
CCTATTAGTTGTCCATAAGGGCAACCGAAGCTCG,0.902,0.553,0.8,0.558,1.17,0.459,0.174,0.706,-0.0798,0.365,0.332,0.804,0.706,1.02,1.69,0.563,0.996,1.1,2.11,1.44
CGTCAAAGTTCAAGGAAACGTAACAGAAAGCAGC,5.45,5.15,1.92,2.97,0.958,4.11,3.58,4.4,1.69,3.29,0.0711,1.12,0.307,1.1,1.84,3.45,1.73,2.73,1.33,5
ACAGACAGGTGATGAAGATAACTCAGGCTATCAT,-0.21,-0.125,-0.283,-0.276,-0.0745,-0.164,0.734,-0.057,0.429,0.0893,-0.0309,0.209,0.00107,0.948,0.0066,-0.435,0.0307,-0.227,0.47,0.0491
ACTAGTTGGTCAGCTGAGGTCACACATAATTCGG,3.42,3.14,2.03,3.37,1.17,3.6,1.8,2.34,0.875,1.62,1.85,2.53,0.818,1.05,2.38,5.42,1.87,4.34,1.21,3.51
CTCGAAAGGTCGTGCTCATGTGAGTATACCAAAC,5.17,3.72,0.36,3.54,0.234,5.08,2.86,3.9,0.836,2.6,1.04,1.63,0.526,0.798,1.16,3.17,0.0761,4.03,0.231,4.13
TCATATAGGTAAAAGGTGAAAGGCGGTGTGGTAA,1.86,1.88,0.349,1.9,0.306,5.25,9.05,8.31,8.92,9.94,5.24,5.21,3.35,1.06,2.76,1.69,0.582,2.48,1.28,1.79
TGGAGTAGGTTAGTCGGGGCATTCAGCCAACATA,0.43,0.268,0.358,1.05,1.05,1.31,0.778,1.32,0.564,1.22,3.42,3.51,-0.389,-0.234,1.08,0.401,0.996,0.374,0.676,1.03
ACTAGTTGGTCAGCTGAGTTCACACACAATTCGG,1.06,1.59,1.72,1.59,0.275,1.65,0.747,0.792,0.098,0.251,1.2,1.32,0.662,0.707,0.775,5.66,6.87,2.32,0.2,2
ATATGTAGGTTAGCTGGGATCATTCAGACTAGGC,0.641,0.823,0.0491,0.629,0.181,2.71,3.18,2.72,0.999,1.85,6.87,5.92,1.97,2.29,0.83,1.21,0.543,0.547,0.6,0.723
CTCGATAGGTCGGTTGAGGTGAGTATACGGATAA,0.692,0.287,-0.389,0.0394,-0.451,0.659,-0.0443,-0.187,-0.208,-0.177,-0.342,0.362,0.83,0.287,0.144,1.21,0.123,1.11,-0.0628,1.17
CCGACTGGGGCATCAGGTTACCATAAGCCAGCCC,-0.188,0.277,-0.351,-0.136,-1.31,0.743,1.33,1.59,-0.0759,1.03,3.34,3.84,-0.621,-1.56,0.326,-0.505,-0.821,-0.109,-0.776,1.01
TCTTGTAGATTAATAGAGGTTAAGAAAGTGCGCT,1.31,4.17,2.85,2.28,0.623,2.07,0.283,2.2,3.11,2.59,2.32,0.996,0.986,0.929,1.23,3.4,0.795,2.2,0.565,1.21
AGTCAAAGTTCATCTAGGTTACGTAAGATATGCT,6.68,6.16,6.06,3.95,2.11,4.96,6.9,6.6,4.02,5.95,1.81,4.48,1.59,1.1,2.63,5.66,10.7,4.25,1.94,4.99
CGTCCATGGTCAGCAGGTCAGTGAAAGCGACGTG,0.175,-0.104,-0.348,-0.0301,-0.987,0.781,-0.0482,-0.0239,-0.823,-0.464,0.0989,0.518,-0.843,-0.979,-0.43,0.159,-0.486,0.728,-0.616,2.28
